hcGAS lum: blocks human cGAS activity; inhibition, % at 12.5 µM; AID 1259398; 290,000 tested, 0.081% active; recombinant h-cGAS, ATP depletion, Kinase-Glo luminescence
Target sequence (Q8N884 whole entry, looked up): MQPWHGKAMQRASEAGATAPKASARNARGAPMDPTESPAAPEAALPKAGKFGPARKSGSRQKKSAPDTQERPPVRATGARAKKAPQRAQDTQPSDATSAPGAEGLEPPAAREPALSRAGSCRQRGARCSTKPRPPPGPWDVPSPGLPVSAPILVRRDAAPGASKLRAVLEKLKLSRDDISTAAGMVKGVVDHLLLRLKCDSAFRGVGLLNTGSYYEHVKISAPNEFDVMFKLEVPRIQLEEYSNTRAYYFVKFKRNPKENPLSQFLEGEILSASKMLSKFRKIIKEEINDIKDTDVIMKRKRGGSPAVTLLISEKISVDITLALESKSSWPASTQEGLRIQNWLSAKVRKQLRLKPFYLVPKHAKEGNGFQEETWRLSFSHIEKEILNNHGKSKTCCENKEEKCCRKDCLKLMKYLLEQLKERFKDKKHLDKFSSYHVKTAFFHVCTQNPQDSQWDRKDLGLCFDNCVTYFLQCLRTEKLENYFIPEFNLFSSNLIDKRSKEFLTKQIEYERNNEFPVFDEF
NPYLR7 agonist: activates Aedes aegypti NPYLR7 receptor; activation, % at 10 µM; HEK293T NPYLR7/Galpha15, GCaMP6s calcium fluorescence; AID 1259423; 270,000 tested, 0.15% active; in the data active = activation above about 40%
mcGAS lum: mouse cGAS inhibition by luminescence; Q8C6L5; recombinant cGAS, Kinase-Glo ATP depletion luminescence; inhibition, % at 12.5 µM; 160,000 tested, 0.15% active
Numbers stand for hits; . = inactive; / = no result shown; ! = repeats disagree. In the library only some 0.24% were active in any assay of this set; here they are far more common. Rule as the data show it, unless noted: active = inhibition above about 40%; inactive = the rest.

SMILES | hcGAS lum | NPYLR7 agonist | mcGAS lum
C#CCOCC(O)CN(Cc1ccc(F)cc1)Cc1ccc2c(c1)OCO2 (centres undefined) | . | . | 76.7
Cn1cc(CCCNC(=O)NC2CCN(c3ccccc3)C2=O)cn1 (centres undefined) | . | . | /
CCc1nn(C(C)C(=O)NC(C)CCc2ccco2)c(=O)c2cc3occc3n12 (centres undefined) | . | 67.6 | .
CCN1CCc2c(sc(NC(=O)CN3C(=O)CCC3=O)c2-c2nc3ccccc3s2)C1 | 45 | . | 44
N#CC(=Cc1ccc(Cl)cc1Cl)C(N)=S | . | . | 67
CC(=O)N1CCc2c(sc(NC(=O)Cc3ccccc3)c2-c2nc3ccccc3s2)C1 | . | . | /
Oc1ccccc1C1=NNC2(CC3CC2C2CCCC32)S1 (centres undefined) | 78 | . | /
COc1cc(/C=C(/C#N)c2nc3cc(Cl)ccc3s2)ccc1O | . | 102.4 | /
CSC(C)C(=O)Nc1ccc(I)cc1 (centres undefined) | . | . | .
CC(C)NC[C@@H](O)c1ccc(O)c(O)c1 | . | . | .
Cc1cc(C(=O)Nc2cc3c(cc2Br)OCCO3)no1 | . | . | .
COc1ccc(OC)c(NC(=Nc2nc(C)cc(C)n2)NC(C)=O)c1 | . | . | .
CC1(C)CC(c2nccn2CCOc2ccccc2)CCO1 (centres undefined) | . | . | /
CCOc1ccc(CC(=O)Oc2coc(CSc3nc(C)cc(C)n3)cc2=O)cc1 | . | . | 63
CCC(NC(=O)CCn1nc(C)cc1C)c1ccccc1 (centres undefined) | . | . | .
COc1ccc(C2C(C(N)=O)=C(C)Nc3ncnn32)cc1 (centres undefined) | . | . | .
CO[C@@H]1CC[C@@]2(OC)CCN(C(=O)c3n[nH]c4c3CN(C)CC4)[C@H]2C1 | . | / | .
COc1cc([N+](=O)[O-])cc(/C=C2/SC(=S)N(CC(=O)O)C2=O)c1O | . | . | .
CC1C(=O)N(c2ccccc2-c2ccccc2)CCN1C(=O)C1CCC1 (centres undefined) | . | . | .
OC(COCc1ccccc1)CN(Cc1ccco1)Cc1c(-c2ccccc2)noc1N1CCCC1 (centres undefined) | . | / | .
COc1ccccc1C=C1Oc2cc(O)ccc2C1=O | . | . | /
CNC[C@H](O)c1ccc(O)c(O)c1 | . | 83 | .
O=C(NCC1CCCO1)c1coc(CN(Cc2ccccc2)Cc2ccc(Cl)cc2Cl)n1 (centres undefined) | . | . | .
CCCc1[nH]n(-c2ccccc2)c(=O)c1C1=C(N2CCC(C)CC2)C(=O)N(Cc2ccc(F)cc2)C1=O | . | . | .
Cc1c(C#N)sc(NC(=O)CCl)c1C#N | . | . | 45
SMILES | hcGAS lum | NPYLR7 agonist | mcGAS lum
CN(Cc1cnc2ccccc2n1)C(=O)C1CC2(CCNCC2)CN1 (centres undefined) | . | 58.3 | .
CC(C)N1CCc2c(sc(NC(=O)c3ccc([N+](=O)[O-])o3)c2-c2nc3ccccc3s2)C1 | . | . | .
Oc1cc2c(cc1O)C1c3ccc(O)c(O)c3OCC1(O)C2 (centres undefined) | . | . | 49.7
COc1cc(C=C(C#N)S(=O)(=O)c2ccc(F)cc2)cc(OC)c1OC | . | . | /
CCS(=O)(=O)N(C)CCCNC(=O)c1c(Cl)c2ccccc2n1C | . | . | /
C=CCOc1c(I)cc(/C=N\NC(=O)COc2nc(C)cc(COC)c2C#N)cc1I | . | . | .
Nc1ccc(/C=C/c2nc3ccccc3o2)cc1 | . | . | .
CCc1nc2c(OCc3ccc(C(=O)N(C)C)cc3)cccn2c1N(C=O)Cc1ccccc1 | . | . | .
CC(C(=O)Nc1ccc2c(c1)OCO2)N1CCN(c2cnn(-c3ccccc3)c(=O)c2Cl)CC1 (centres undefined) | . | . | /
Cc1cc(C)cc(N2C(=O)CSC2c2ccc(NC(=O)CCl)cc2)c1 (centres undefined) | . | . | .
O=c1cc(O)c2ccc(O)cc2o1 | . | . | .
CCCCCCCCCCCCNC(=O)c1c(O)c2ccccc2[nH]c1=O | 45 | . | .
c1ccn2c(Sc3ncnc4sc5c(c34)CCCC5)nnc2c1 | . | . | /
COc1ccc(S(=O)(=O)NCC2CCCN(C(=O)CSc3ccccc3)C2)cc1 (centres undefined) | . | 50! | .
CS(=O)(=O)NCC1CCN(Cc2ccc(-c3ccccn3)cc2)C1 (centres undefined) | . | . | /
CC(=NNc1ncnc2sc(C)c(C)c12)c1ccccn1 | 45.1 | 59.2 | /
CNC(=O)CN(CC1CC1)[C@@H]1C[C@@H]2CO[C@H](C(C)C)C[C@@H]2C1 | . | . | .
Cc1ccc(CC(=O)Nc2c(C)cccc2Cl)cn1 | . | . | .
CC1(C)O[C@@H]2[C@H](O1)[C@@H](C(=O)O)O[C@H]2n1cnc2c(=O)[nH]cnc21 | . | . | .
CCN1CCc2c(sc(NC(=O)COc3ccccc3)c2-c2nc3ccccc3s2)C1 | . | 53 | .

From PubChem BioAssay
